Test results published in PubChem BioAssay (Tox21).
Results filed as inconclusive are left out. Calls of active or inactive are those of the source. Calls follow the shape of the dose curve; as a rule, active = well fitted curve in the direction sought with a large enough effect in the repeat runs; inconclusive = weak or mixed curves; inactive = no such curve, though single readings can be large; an effect the other way counts as inactive or inconclusive.

test: A CellTox Green Cytotoxicity Assay to monitor cytotoxicity in HEK293 cells - 8 hour (AID 1224884); conditions: CellTox Green fluorescence; series mostly up to 76.8 µM; cytotoxicity increase: at the top concentration; also: nearly all actives have a fitted effect of over 35% in size
Outline: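 Read-out: fluorescence of a cell-impermeant cyanine dye staining DNA of dead cells, proportional to cytotoxicity. HEK293, 600 cells/well with reagent, compound (23 nL DMSO) added after 5 h; reads at 0, 8, 16, 24, 32, 40 h.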
% is scaled to controls: 0 for no effect and ±100 for the full control effect.

| Structure (SMILES) | cytotoxicity increase |
| --- | --- |
| CC(=O)Nc1ccccc1O | 27.7% (inactive) |
| O=C(OCCN1CCOCC1)c1cccnc1Nc1cccc(C(F)(F)F)c1 | -18.2% [at 35.3 µM] (inactive) |
| C=C[Si](OCC)(OCC)OCC | -8.55% (inactive) |
| O=[N+]([O-])c1ccccc1CCO | -15% (inactive) |
| O=C(Cl)c1cc(Cl)cc(Cl)c1 | -2.76% (inactive) |
| CCC1=C(C)CN(C(=O)NCCc2ccc(S(=O)(=O)NC(=O)NC3CCC(C)CC3)cc2)C1=O (centres undefined) | 1.31% [at 35.3 µM] (inactive) |
| CCCCCC1CCC(=O)O1 (centres undefined) | 1.78% (inactive) |
| CCOc1cc(OCC)c(C(C)=O)cc1OCC | 0.108% (inactive) |

test: qHTS RealTime-Glo MT Cell Viability Assay in HepG2 cells - 16 hour (AID 1224885); conditions: RealTime-Glo luminescence; series mostly up to 76.8 µM; activity change, negative = cytotoxic: at the top concentration; also: nearly all actives have a fitted effect of over 50% in size
Outline: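 Real-time, nonlytic viability: 600 HepG2 cells/well mixed with NanoLuc enzyme plus prosubstrate; 5 h settle, compound (DMSO) added by pintool; luminescence monitored over 40 h at 37 C.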

| Structure (SMILES) | activity change, negative = cytotoxic |
| --- | --- |
| C=CC(=O)OCCCCCCCCCC | 0.513% (inactive) |
| O=C(O)c1ccc2c(c1)nc(C(=O)NC1CCN(C3CC3)CC1)n2Cc1cc(-c2ccc(Cl)s2)on1 | -5.36% [at 15.8 µM] (inactive) |
| CC(COc1ccccc1)NC(C)C(O)c1ccc(O)cc1 (centres undefined) | 0.713% [at 35.3 µM] (inactive) |
| Clc1nc2ccccc2nc1Cl | 1.78% (inactive) |
| CCCCCCCCCCCC(=O)OCC | 3.12% (inactive) |
| CCCN(C1CCN(C(=O)C2CCNCC2)CC1)[C@@H]1CCc2ccc(OC)cc2C1 | -5.81% (inactive) |
| CCCOC(C)=O | 0.616% (inactive) |
| Cc1c(-c2cccnc2)c2ccccc2n1CCCCC(=O)O | 1.92% (inactive) |
| CCC(=O)O[C@@H]1C[C@H]2CC[C@]1(C)C2(C)C | 0.119% (inactive) |
| O=[N+]([O-])c1cccc(I)c1 | 5.53% (inactive) |
| O=C(O)c1c2ccccc2cc2ccccc12 | 1.83% (inactive) |
| O=C(O)c1cccnc1Nc1cccc(C(F)(F)F)c1 | 0.547% [at 35.3 µM] (inactive) |
| Cc1ccc2ccccc2c1[N+](=O)[O-] | -2.09% (inactive) |
| O=c1c2ccccc2oc2ccccc12 | 1.61% (inactive) |
| CC(=O)c1ccc(Cl)c(Cl)c1Cl | -0.0337% (inactive) |
| CCc1cnc(C(=O)O)c(C(=O)O)c1 | 3.74% (inactive) |
